NS1 function inh – inhibitors of influenza NS1 protein function. 0.4% of 270,000 active. Potency, µM (top dose mostly 46.1 µM); further: actives are rising curves; nearly all actives have a fitted effect of over 50% in size
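A cell-based growth assay was used: compounds that relieve NS1-induced slow growth of budding yeast raise OD600. Assay medium was yeast nitrogen base with ammonium sulphate and -URA supplement, pH 6.0, with 2% galactose.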
Pf growth 96h – P. falciparum growth inhibition at 96 hours | P. falciparum luciferase reporter growth, 96 h | Potency, µM (highest dose often 28.7 µM), hits mostly inhibitors | 6.9% of 320,000 active | AID 504834; active means well fitted inhibition curve with a large enough effect; inconclusive means small, poorly fitted or top-dose-only effect, or another doubt; inactive means no such curve, though single readings can be large or run the other way
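Two parasite generations (96 h, 37 C, 5% CO2) of compound exposure in infected erythrocytes (0.05% parasitemia, 2% hematocrit). Luciferase-reporter P. falciparum; decreased luminescence indicates inhibited growth, aimed at apicoplast-acting delayed death.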
SARS PLP yeast – blocks SARS-CoV papain-like protease in a yeast assay; S. cerevisiae expressing SARS-CoV PLpro, growth rescue; Potency, µM (series often up to 32.9 µM), most hits filed as activators; 0.19% of 330,000 active; AID 485353; further: nearly all actives have a fitted effect of over 55% in size
Pf growth 48h – P. falciparum growth inhibition at 48 hours (one generation); P. falciparum luciferase growth in erythrocytes, 48 h; Potency, µM (doses to about 28.7 µM), actives largely listed as inhibitors; 5.9% of 310,000 active; active means well fitted inhibition curve with a large enough effect; inconclusive means small, poorly fitted or top-dose-only effect, or another doubt; inactive means no such curve, though single readings can be large or run the other way
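In quantitative HTS format, infected erythrocytes bearing luciferase-reporter parasites were treated for a single generation at 37 C. Luminescence after adding detection reagent served as the growth measure.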
CHX counter – affects cycloheximide protein synthesis inhibition readout, counter-screen. cell reporter, cycloheximide protein synthesis inhibition counterscreen. max response, %. 12% of 300,000 active; in the data active means max response mostly above about 13%, no sharp cut-off; inactive means mostly below about 14%; further: read at 38.3 µM for the half of the compounds with a filed dose
Shiga toxin inh – Shiga toxin inhibition; AID 2315; 9.2% of 290,000 active; Vero cells, Shiga toxin protein synthesis inhibition reporter; inhibition, % at 38.7 µM; in the data active means inhibition mostly above about 28%, no sharp cut-off; inactive means mostly below about 43%
Large screens that a line does not name were inactive. An excerpt weighted towards active compounds, which were near 21% of everything screened. Unless noted, the call rests on the fitted dose curve.

COCCCNC(=O)c1ccc(N2CCOCC2)c(NS(=O)(=O)c2ccc(OC)cc2)c1	SARS PLP yeast inconclusive (no result: Pf growth 96h)
O=C(O/N=C/c1ccc2c(c1)OCO2)c1ccccc1Cl	CHX counter 55, Shiga toxin inh 132
Cc1cc(C)c(S(=O)(=O)CCC(C)C)c(=O)[nH]1	Pf growth 96h inconclusive
O=C(Nc1cccc2c1CCCC2)c1ccncc1	Pf growth 96h inconclusive
COc1ccc(C(C[N+](=O)[O-])c2c(C)cc3ccccn23)cc1 (stereo not drawn)	Pf growth 96h 12µM, Pf growth 48h 10µM (no result: NS1 function inh)
O=C(NCC1CCCN(C(=O)c2cccc(C(F)(F)F)c2)C1)c1ccc(F)cc1 (stereo not drawn)	Pf growth 96h inconclusive, CHX counter 16
CCCOC(=O)C1C2C=CC(C2)C1C(=O)OCC(=O)c1ccccc1 (stereo not drawn)	none (no result: Pf growth 48h)
Cc1cc(-c2n[nH]c(=S)n2/N=C/c2ccc(Br)s2)n[nH]1	none
O=C(Cc1ccc(F)cc1)N/N=C/c1ccccn1	Pf growth 96h inconclusive
Cc1cc(Br)ccc1OCCCCN1CCC(C)CC1	Pf growth 48h 15µM
C#CCSc1nnc(-c2ccc([N+](=O)[O-])cc2)o1	CHX counter 23, Shiga toxin inh 58 (no result: NS1 function inh)
Cc1ccc(N2C(=O)NC(=O)C(CCc3ccccn3)(Cc3cccc(Cl)c3Cl)C2=O)cc1 (stereo not drawn)	Pf growth 96h 2.3µM
Cc1ccccc1CNC(=O)C(=O)NCCC1CCCCN1S(=O)(=O)c1ccccc1 (stereo not drawn)	Pf growth 96h inconclusive, Pf growth 48h 13µM (no result: NS1 function inh, CHX counter, Shiga toxin inh)
CSc1ccccc1NC(=O)CN(C)CC(=O)Nc1ccc(S(=O)(=O)N2CCCC2)cc1	none (no result: NS1 function inh, Pf growth 96h, Pf growth 48h, CHX counter, Shiga toxin inh)
Cc1cc(Nc2cccc(F)c2)nc(NCc2ccccc2)n1	Pf growth 96h inconclusive, Pf growth 48h 0.37µM
COc1ccc(Br)cc1CN1CCSCC1	none
CCN(CC(=O)Nc1ccccc1C(F)(F)F)C(=O)Cc1ccc2c(c1)CCC2	Pf growth 48h inconclusive (no result: NS1 function inh, CHX counter, Shiga toxin inh)
Cc1nc(Cl)sc1C(=O)Nc1cccc(Cl)c1C	none
COc1ccccc1OCCNC(=O)c1ccc(Br)cc1	Pf growth 96h inconclusive, CHX counter 36, Shiga toxin inh 62
Fc1cccc(/C=N/Nc2ccccn2)c1	CHX counter 56, Shiga toxin inh 81 (no result: NS1 function inh)
CCCN(CCC)S(=O)(=O)c1cccc(-c2csc(C)n2)c1	Pf growth 96h inconclusive, Pf growth 48h 10µM
CCOc1ccc(NC(=S)N(CC)Cc2ccccc2)cc1	CHX counter 32 (no result: NS1 function inh)
O=C(/C=C/c1cccc([N+](=O)[O-])c1)Nc1cccc(NC(=O)c2cccs2)c1	NS1 function inh inconclusive, Pf growth 96h 4.1µM
CC(C)NC(=O)c1cc(-c2ccco2)on1	Pf growth 96h inconclusive, CHX counter 32.4, Shiga toxin inh 105.7
Cc1ccc(C[C@H](C(=O)O)N2C(=O)c3ccc(C(=O)O)cc3C2=O)c(C)c1	Pf growth 48h inconclusive (no result: NS1 function inh)
O=C(Nc1cc2c(oc1=O)CCCC2=O)c1ccccc1	CHX counter 33.2, Shiga toxin inh 17.2
COc1ccccc1OCC(=O)N/N=C/c1c(O)ccc2ccccc12	Pf growth 96h inconclusive, SARS PLP yeast inconclusive, Pf growth 48h 2.6µM
O=C(Nc1ccsc1C(=O)O)c1cccc(C(F)(F)F)c1	CHX counter 61, Shiga toxin inh 77 (no result: Pf growth 48h)
CCOC(=O)CCc1cc(F)c(S(=O)(=O)N2CCN(S(=O)(=O)c3ccc4c(c3)OCCO4)CC2)cc1F	none (no result: NS1 function inh, Pf growth 96h, SARS PLP yeast, Pf growth 48h)
CC(/C=C/c1ccccc1)=N/NC(=O)c1cccc(Br)c1	Pf growth 96h inconclusive, Pf growth 48h inconclusive, CHX counter 20
CCN(c1ccccc1)S(=O)(=O)c1ccc2c(c1)N(C(C)=O)CCO2	Pf growth 96h inconclusive
C/C(=N\Nc1cc(C)nc(-c2ccccc2O)n1)c1ccccc1	Pf growth 96h inconclusive, CHX counter 31
Cc1nc2c(c(=O)c3ccccc3n2C)c(=O)n1-c1ccccc1	Pf growth 96h inconclusive, Pf growth 48h inconclusive
Cc1ccc(C(=O)Nc2cc(C)c(OCC(=O)N3CCOCC3)c(C)c2)cc1	none (no result: Pf growth 96h)
CCOC(=O)N1CCN(C(=O)c2ccc3nc(N4CCCCC4)sc3c2)CC1	Pf growth 96h 10µM, CHX counter 14
COc1ccc(C(C[N+](=O)[O-])c2c(-c3ccccc3)cc3ccccn23)c(OC)c1 (stereo not drawn)	Pf growth 48h 10µM, Shiga toxin inh 71 (no result: Pf growth 96h)
Cc1cc(N)n2nc(C)c(-c3ccc(Cl)cc3)c2n1	Pf growth 48h inconclusive
CCc1ccccc1NC(=O)N1CCC(NC(=O)C(Cc2ccc(OC)c(OC)c2)NC(C)=O)CC1 (stereo not drawn)	Pf growth 96h 12µM, Pf growth 48h inconclusive
N#Cc1c2n(c(=S)n(-c3ccccc3)c1=O)CCCCC2	Pf growth 48h inconclusive, CHX counter 14.1 (no result: NS1 function inh)
Cc1ccsc1CN(C)CC(=O)Nc1cccc(S(=O)(=O)N(C)c2ccccc2)c1	Pf growth 96h inconclusive, Pf growth 48h inconclusive (no result: NS1 function inh, CHX counter, Shiga toxin inh)
COCCn1c(=NC(=O)c2ccc(S(=O)(=O)N3CCCc4ccccc43)cc2)sc2cc(S(C)(=O)=O)ccc21	Pf growth 96h 1µM, Pf growth 48h 3.3µM
CC(CCc1ccccc1)NS(=O)(=O)c1ccccc1Cl (stereo not drawn)	Pf growth 48h inconclusive
CCn1c(SCC(=O)N2CCCCC2C)nc2ccsc2c1=O (stereo not drawn)	none
CCOC(=O)C(=O)NCC(c1cccs1)S(=O)(=O)c1ccc(C)cc1 (stereo not drawn)	Pf growth 96h inconclusive (no result: NS1 function inh, CHX counter, Shiga toxin inh)
O=C(N/C(=C\c1ccccc1)C(=O)N1CCOCC1)c1cccc(Br)c1	Pf growth 96h 7.38µM, Pf growth 48h inconclusive
CCOc1ccccc1N1CCN(S(=O)(=O)c2cc(C)ccc2OC)CC1	Pf growth 96h inconclusive, CHX counter 51, Shiga toxin inh 64
O=P1(O)C=C(c2ccccc2)OC(c2ccccc2)=C1	CHX counter 67, Shiga toxin inh 146
CCOC(=O)c1ccc(N2N=C(C)/C(=C/C=C/c3ccco3)C2=O)cc1	Pf growth 96h 13µM
NCCNC(=O)c1ccc(Cl)cn1	none (no result: NS1 function inh, SARS PLP yeast)
CCCCn1nnnc1SCC(=O)c1ccccc1F	Pf growth 48h inconclusive
CCCc1ccc2oc(C(=O)N(C)Cc3ccn[nH]3)c(C)c2c1	Pf growth 96h inconclusive, CHX counter 48, Shiga toxin inh 65
Cc1ccc(-n2nnnc2SCc2nnc(-c3ccccc3Br)o2)c(C)c1	Pf growth 48h inconclusive (no result: Pf growth 96h)
Cc1ccc(CNC(=O)CCCOc2cc(=O)n(C)c3ccccc23)o1	Pf growth 48h inconclusive
CCN(CC)c1nc(C#N)cc(-c2ccc(OC)cc2)n1	Pf growth 96h 7.4µM, Pf growth 48h 13µM

Compound activity from PubChem BioAssay.
